Assay results from PubChem BioAssay AID1159580 (chemical genetic matrix, 2015).
Hit rate of the full screen: of about 5,500 compounds, about 2,000 (36%) were called active. About 18% were inconclusive and are not listed. Cut-off read from the data, not from the text of the source: active = normalized growth mostly below about 0.91 (no sharp cut-off); inconclusive = no clear call, values can overlap the other calls; inactive = mostly above about 0.92. The list shows a part of the results.

Experiment: chemical genetic growth profiling, strain panel (AID 1159580);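 note: tested at 20 µM; growth read once vehicle control cultures reached saturation at 30 °C; 1 = growth at the plate median or of vehicle wells; lower values mean less growth of the strain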
Conditions: S. cerevisiae deletion strains, growth OD

Measured: normalized growth

FC(F)(F)c1cccc(N2CCNCC2)c1
inactive: locus YAL013W, strain DEP1, hits give low values 1 | locus YAL021C, strain ccr4, hits give low values 0.992 | locus YAL026C, strain drs2, hits give low values 1 | locus YAL030W, strain snc1, hits give low values 0.99 | locus YBL061C, strain skt5, hits give low values 0.992 | locus YBR009C, strain hhf1, hits give low values 0.978 | locus YBR021W, strain FUR4, hits give low values 0.991 | locus YBR023C, strain chs3, hits give low values 0.996 | locus YBR171W, strain sec66, hits give low values 1.01 | locus YBR229C, strain ROT2, hits give low values 1.01 | locus YBR231C, strain swc5, hits give low values 0.99 | locus YBR279W, strain paf1, hits give low values 1 | locus YCL011C, strain gbp2, hits give low values 0.999 | locus YCL016C, strain dcc1, hits give low values 0.991 | locus YCL029C, strain bik1, hits give low values 0.996 | locus YCL061C, strain MRC1, hits give low values 1 | locus YCL069W, strain vba3, hits give low values 1 | locus YCR088W, strain abp1, hits give low values 1.01 | locus YDL005C, strain med2, hits give low values 1 | locus YDL035C, strain GPR1, hits give low values 1 | locus YDL040C, strain nat1, hits give low values 0.988 | locus YDL074C, strain BRE1, hits give low values 0.994 | locus YDL101C, strain DUN1, hits give low values 1 | locus YDL134C, strain PPH21, hits give low values 1.01 | locus YDL185W, strain tfp1, hits give low values 0.994 | locus YDL192W, strain arf1, hits give low values 0.995 | locus YDR001C, strain nth1, hits give low values 1.01 | locus YDR069C, strain doa4, hits give low values 0.973 | locus YDR101C, strain arx1, hits give low values 0.994 | locus YDR137W, strain rgp1, hits give low values 1 | locus YDR159W, strain sac3, hits give low values 0.956 | locus YDR162C, strain NBP2, hits give low values 1.01 | locus YDR195W, strain ref2 0.928 | locus YDR297W, strain sur2, hits give low values 1 | locus YDR318W, strain mcm21, hits give low values 0.989 | locus YDR334W, strain swr1, hits give low values 1.01 | locus YDR335W, strain msn5, hits give low values 0.993 | locus YDR388W, hits give low values 0.977 | locus YDR392W, strain spt3, hits give low values 0.89 | locus YDR502C, strain sam2, hits give low values 0.98 | locus YEL003W, strain gim4, hits give low values 1.01 | locus YEL037C, strain rad23, hits give low values 1 | locus YEL061C, strain CIN8 (second series), hits give low values 1.01 | locus YEL061C, strain CIN8, hits give low values 1.01 | locus YER015W, strain faa2, hits give low values 0.994 | locus YER016W, strain bim1, hits give low values 0.995 | locus YER110C, hits give low values 0.976 | locus YER111C, strain swi4, hits give low values 0.999 | locus YER155C, strain BEM2 (second series), hits give low values 0.93 | locus YER155C, strain BEM2, hits give low values 1.01 | locus YER167W, strain BCK2, hits give low values 1 | locus YFR010W, strain ubp6, hits give low values 1.03 | locus YGL078C, strain dbp3, hits give low values 0.973 | locus YGL086W, strain mad1, hits give low values 0.983 | locus YGL167C, strain pmr1, hits give low values 0.981 | locus YGL173C, strain kem1, hits give low values 1.01 | locus YGL227W, strain vid30, hits give low values 1 | locus YGL240W, strain doc1, hits give low values 0.962 | locus YGL248W, strain PDE1, hits give low values 1.01 | locus YGL253W, strain hxk2, hits give low values 1.02 | locus YGR135W, strain pre9, hits give low values 0.953 | locus YGR229C, strain SMI1, hits give low values 0.987 | locus YGR252W, strain gcn5, hits give low values 0.932 | locus YHR013C, strain ard1, hits give low values 0.961 | locus YHR027C, strain rpn1, hits give low values 0.994 | locus YHR030C, strain SLT2, hits give low values 1.01 | locus YHR079C, strain IRE1 (second series), hits give low values 0.998 | locus YHR094C, strain hxt1, hits give low values 0.992 | locus YHR129C, strain ARP1, hits give low values 1.01 | locus YHR142W, strain chs7, hits give low values 1.02 | locus YHR200W, strain rpn10, hits give low values 0.987 | locus YIL066C, strain RNR3, hits give low values 1.02 | locus YIL073C, strain SPO22, hits give low values 1.08 | locus YIL125W, strain kgd1, hits give low values 0.974 | locus YIR030C, strain dcg1, hits give low values 1 | locus YJL092W, strain hpr5, hits give low values 1.01 | locus YJL095W, strain BCK1 (second series), hits give low values 0.995 | locus YJL095W, strain BCK1, hits give low values 1.02 | locus YJL115W, strain asf1, hits give low values 0.998 | locus YJL129C, strain trk1, hits give low values 1.03 | locus YJL134W, strain LCB3, hits give low values 1 | locus YJL154C, strain vps35, hits give low values 1 | locus YJL164C, strain tpk1, hits give low values 0.993 | locus YJL166W, strain qcr8, hits give low values 0.987 | locus YJL168C, strain set2, hits give low values 0.987 | locus YJL187C, strain SWE1 (second series), hits give low values 1.01
